Records with an inconclusive call do not appear. Values without a mark were called inactive. Calls of active or inactive are those of the source. Calls come from the whole dose curve.
Assay: qHTS assay to identify small molecule agonists of the hypoxia (HIF-1) signaling pathway - cell viability counter screen (AID 1224844); note: nearly all actives have a fitted effect of over 50% in size
Settings: HRE-bla ME-180 viability, CellTiter-Glo luminescence, 17 h; series mostly up to 76.8 µM
Description: National Center for Advancing Translational Sciences [NCATS]
NIH Chemical Genomics Center [NCGC]
U.S. Environmental Protection Agency [EPA]
National Institutes of Environmental Health Sciences [NIEHS]
National Toxicology Program [NTP]
U.S. Food and Drug Administration [FDA]
Hypoxia-inducible factor-1 (HIF-1) is the major hypoxia-regulated transcription factor that controls cellular responses to low oxygen concentration. HIF-1 is composed of two subunits: hypoxia responsive HIF-1-alpha and constitutively expressed HIF-1-beta, which is also known as aryl hydrocarbon receptor nuclear translocator. During hypoxic conditions, HIF-1-alpha heterodimerizes with HIF-1-beta and translocates into the nucleus where the HIF-1 complex binds to the hypoxia-response element (HRE) and activates expression of target genes such as VEGF (vascular endothelial growth factor). The HIF-1 pathway is essential to normal growth and development, and is involved in the pathophysiology of cancer, inflammation, and ischemia.
Using a beta-lactamase reporter-gene under control of the hypoxia response element, a cell-based assay [CellSensor(TM) HRE-bla ME-180 from Life Technologies, Carlsbad, CA] was used to measure hypoxia-induced signaling. Tox21 10K library compounds were measured for their ability to induce the reporter gene activity. The cytotoxicity of the Tox21 compound library against HRE-bla ME-180 cell line was tested in parallel by measuring cell viability using CellTiter-Glo assay (Promega, Madison, WI) in the same assay wells.
Tox21 Assay Protocol Summary:
HRE-bla ME-180 cells were dispensed at 2,000 cells per well in 6 uL of assay medium containing 0.5% dialyzed FBS into black wall/clear-bottom 1536-well plates using a Multidrop Combi (Thermo Scientific, Waltham, MA) dispenser. After the assay plates were incubated at 37C and 5% CO2 for 5 hrs, 23 nL of compounds dissolved in DMSO, positive controls or DMSO only was transferred to each well of the assay plate using a Pintool station (Kalypsys, San Diego, CA). The assay plates were incubated at 37C and 5% CO2 for 17 hrs. One uL of LiveBLAzerTM B/G FRET substrate (CCF4-AM) (Life Technologies) was added to each well using a Flying Reagent Dispenser (FRD, Aurora Discovery, San Diego, CA). After 2 hr incubation at room temperature, fluorescence intensity (405 nm excitation, 460 nm and 530 nm emissions) was measured using an Envision plate reader (PerkinElmer, Shelton, CT). For cytotoxicity, 4 ul/well of CellTiter-Glo reagent was added into the assay plates using an FRD. After 30 min incubation at room temperature, the luminescence intensity was measured using a ViewLux plate reader (PerkinElmer).
% is set by controls: 0 for no effect and ±100 for the full control effect.

SMILES	outcome	activity change, negative = cytotoxicity
N[C@H]1C(O)O[C@H](CO)[C@@H](O)[C@@H]1O (stereo not given in full)	inactive	
O=C(c1ccccc1)c1cccc(O)c1	inactive	
C/C(Cl)=C/CCl	inactive	
CC(C)C(=O)Nc1cccc(C2CN3CCSC3=N2)c1 (stereo not given)	inactive	
Cc1ccc(NC(N)=O)cc1	inactive	
CCCCCCCC(=O)N(C)C	inactive	
CC(C)(C)OC=O	inactive	
CN1C(CCl)Nc2cc(Cl)c(S(N)(=O)=O)cc2S1(=O)=O (stereo not given)	inactive	
CC(C)C[P+](C)(CC(C)C)CC(C)C	inactive	
CC(=O)SC[C@@H](C)C(=O)N1CCC[C@H]1C(=O)N[C@@H](Cc1ccccc1)C(=O)O	inactive	
OCCC(F)(F)C(F)(F)C(F)(F)C(F)(F)C(F)(F)C(F)(F)F	inactive	
COC(=O)c1ccc(C(=O)O)cc1	inactive	
Cc1ccc2cccnc2c1	inactive	
C=CCOC(=O)CCCCCCCC	inactive	
COC(=O)/C=C(\C)CCC=C(C)C	inactive	
NC[C@H]1O[C@H](O[C@H]2[C@H](O)[C@@H](O[C@H]3O[C@H](CO)[C@@H](O)[C@H](N)[C@H]3O)[C@H](N)C[C@@H]2N)[C@H](N)[C@@H](O)[C@@H]1O		6.36% [at 15.8 µM]
CC(C)=CCC/C(C)=C\C#N	inactive	
Cc1ccc(N)nc1	inactive	
CC1=C(O)C(=O)CO1	inactive	
CN1CCN(C(=O)C2CCCCC2)CC1	inactive	

SMILES	outcome	activity change, negative = cytotoxicity
c1cc2ccc3ccc4ccc5cccc6c(c1)c2c3c4c56		-14.1% [at 2.72 µM]
CCc1ncc(C)[nH]1	inactive	
CC(=O)Nc1ccc(OCCOCCOc2ccc(NC(C)=O)cc2)cc1	inactive	
CC(C)(C)c1ccc(N)cc1	inactive	
CC(=O)OCC(=O)[C@@]1(O)CC[C@H]2[C@@H]3CCC4=CC(=O)C=C[C@]4(C)[C@H]3[C@@H](O)C[C@@]21C	inactive	
CCCCCCCCS(=O)(=O)O	inactive	
CC(C)(O)c1ccc(C(C)(C)O)cc1	inactive	
Cc1ccc(O)c(C(=O)c2ccccc2)c1	inactive	
CC(C)(C)NCC(O)COc1cccc2c1CCC(=O)N2 (stereo not given)	inactive	
CC(=O)O[C@@H]1CC2C3CCc4cc(OC(=O)c5ccccc5)ccc4C3CCC2(C)[C@H]1OC(C)=O (stereo not given in full)	inactive	
C[Si](C)(C)O[Si](O)(O)O	inactive	
Clc1cc(Cl)c(Cl)c(Cl)c1Cl	inactive	
COc1cc(S(N)(=O)=O)cc(C(=O)O)c1OC	inactive	
C[C@]12C=CC(=O)C=C1[C@@H](F)C[C@@H]1[C@@H]2[C@@H](O)C[C@@]2(C)[C@H]1CC[C@]2(O)C(=O)CO	inactive	
CC(C)OC(=O)C(C(=O)OC(C)C)=C1SC=CS1	inactive	
CCCC(=O)C(CC)Sc1ccoc1C (stereo not given)	inactive	
CCCCCCCCCCCCCCCC(=O)OC		9.89% [at 15.8 µM]
C=COCCCCO	inactive	
Cc1nnc(C(=O)NC(C)(C)c2nc(C(=O)NCc3ccc(F)cc3)c(O)c(=O)n2C)o1	inactive	
NC(=O)CC[C@@H](N)C(=O)O	inactive	
